Assay outcomes deposited in PubChem BioAssay by University of Kansas High Throughput Screening Laboratory.
mHTT-CaM PPI inh – disrupts binding of mutant huntingtin to calmodulin; 190,000 compounds, 3.6% hits; AID 1671202; AlphaScreen His-mHTT/GST-CaM binding, luminescence; P42858; inhibition, % at 15 µM;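 further: 0% = both proteins with DMSO and 100% = one protein alone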
Target sequence (P42858 whole entry, looked up, stated change not applied): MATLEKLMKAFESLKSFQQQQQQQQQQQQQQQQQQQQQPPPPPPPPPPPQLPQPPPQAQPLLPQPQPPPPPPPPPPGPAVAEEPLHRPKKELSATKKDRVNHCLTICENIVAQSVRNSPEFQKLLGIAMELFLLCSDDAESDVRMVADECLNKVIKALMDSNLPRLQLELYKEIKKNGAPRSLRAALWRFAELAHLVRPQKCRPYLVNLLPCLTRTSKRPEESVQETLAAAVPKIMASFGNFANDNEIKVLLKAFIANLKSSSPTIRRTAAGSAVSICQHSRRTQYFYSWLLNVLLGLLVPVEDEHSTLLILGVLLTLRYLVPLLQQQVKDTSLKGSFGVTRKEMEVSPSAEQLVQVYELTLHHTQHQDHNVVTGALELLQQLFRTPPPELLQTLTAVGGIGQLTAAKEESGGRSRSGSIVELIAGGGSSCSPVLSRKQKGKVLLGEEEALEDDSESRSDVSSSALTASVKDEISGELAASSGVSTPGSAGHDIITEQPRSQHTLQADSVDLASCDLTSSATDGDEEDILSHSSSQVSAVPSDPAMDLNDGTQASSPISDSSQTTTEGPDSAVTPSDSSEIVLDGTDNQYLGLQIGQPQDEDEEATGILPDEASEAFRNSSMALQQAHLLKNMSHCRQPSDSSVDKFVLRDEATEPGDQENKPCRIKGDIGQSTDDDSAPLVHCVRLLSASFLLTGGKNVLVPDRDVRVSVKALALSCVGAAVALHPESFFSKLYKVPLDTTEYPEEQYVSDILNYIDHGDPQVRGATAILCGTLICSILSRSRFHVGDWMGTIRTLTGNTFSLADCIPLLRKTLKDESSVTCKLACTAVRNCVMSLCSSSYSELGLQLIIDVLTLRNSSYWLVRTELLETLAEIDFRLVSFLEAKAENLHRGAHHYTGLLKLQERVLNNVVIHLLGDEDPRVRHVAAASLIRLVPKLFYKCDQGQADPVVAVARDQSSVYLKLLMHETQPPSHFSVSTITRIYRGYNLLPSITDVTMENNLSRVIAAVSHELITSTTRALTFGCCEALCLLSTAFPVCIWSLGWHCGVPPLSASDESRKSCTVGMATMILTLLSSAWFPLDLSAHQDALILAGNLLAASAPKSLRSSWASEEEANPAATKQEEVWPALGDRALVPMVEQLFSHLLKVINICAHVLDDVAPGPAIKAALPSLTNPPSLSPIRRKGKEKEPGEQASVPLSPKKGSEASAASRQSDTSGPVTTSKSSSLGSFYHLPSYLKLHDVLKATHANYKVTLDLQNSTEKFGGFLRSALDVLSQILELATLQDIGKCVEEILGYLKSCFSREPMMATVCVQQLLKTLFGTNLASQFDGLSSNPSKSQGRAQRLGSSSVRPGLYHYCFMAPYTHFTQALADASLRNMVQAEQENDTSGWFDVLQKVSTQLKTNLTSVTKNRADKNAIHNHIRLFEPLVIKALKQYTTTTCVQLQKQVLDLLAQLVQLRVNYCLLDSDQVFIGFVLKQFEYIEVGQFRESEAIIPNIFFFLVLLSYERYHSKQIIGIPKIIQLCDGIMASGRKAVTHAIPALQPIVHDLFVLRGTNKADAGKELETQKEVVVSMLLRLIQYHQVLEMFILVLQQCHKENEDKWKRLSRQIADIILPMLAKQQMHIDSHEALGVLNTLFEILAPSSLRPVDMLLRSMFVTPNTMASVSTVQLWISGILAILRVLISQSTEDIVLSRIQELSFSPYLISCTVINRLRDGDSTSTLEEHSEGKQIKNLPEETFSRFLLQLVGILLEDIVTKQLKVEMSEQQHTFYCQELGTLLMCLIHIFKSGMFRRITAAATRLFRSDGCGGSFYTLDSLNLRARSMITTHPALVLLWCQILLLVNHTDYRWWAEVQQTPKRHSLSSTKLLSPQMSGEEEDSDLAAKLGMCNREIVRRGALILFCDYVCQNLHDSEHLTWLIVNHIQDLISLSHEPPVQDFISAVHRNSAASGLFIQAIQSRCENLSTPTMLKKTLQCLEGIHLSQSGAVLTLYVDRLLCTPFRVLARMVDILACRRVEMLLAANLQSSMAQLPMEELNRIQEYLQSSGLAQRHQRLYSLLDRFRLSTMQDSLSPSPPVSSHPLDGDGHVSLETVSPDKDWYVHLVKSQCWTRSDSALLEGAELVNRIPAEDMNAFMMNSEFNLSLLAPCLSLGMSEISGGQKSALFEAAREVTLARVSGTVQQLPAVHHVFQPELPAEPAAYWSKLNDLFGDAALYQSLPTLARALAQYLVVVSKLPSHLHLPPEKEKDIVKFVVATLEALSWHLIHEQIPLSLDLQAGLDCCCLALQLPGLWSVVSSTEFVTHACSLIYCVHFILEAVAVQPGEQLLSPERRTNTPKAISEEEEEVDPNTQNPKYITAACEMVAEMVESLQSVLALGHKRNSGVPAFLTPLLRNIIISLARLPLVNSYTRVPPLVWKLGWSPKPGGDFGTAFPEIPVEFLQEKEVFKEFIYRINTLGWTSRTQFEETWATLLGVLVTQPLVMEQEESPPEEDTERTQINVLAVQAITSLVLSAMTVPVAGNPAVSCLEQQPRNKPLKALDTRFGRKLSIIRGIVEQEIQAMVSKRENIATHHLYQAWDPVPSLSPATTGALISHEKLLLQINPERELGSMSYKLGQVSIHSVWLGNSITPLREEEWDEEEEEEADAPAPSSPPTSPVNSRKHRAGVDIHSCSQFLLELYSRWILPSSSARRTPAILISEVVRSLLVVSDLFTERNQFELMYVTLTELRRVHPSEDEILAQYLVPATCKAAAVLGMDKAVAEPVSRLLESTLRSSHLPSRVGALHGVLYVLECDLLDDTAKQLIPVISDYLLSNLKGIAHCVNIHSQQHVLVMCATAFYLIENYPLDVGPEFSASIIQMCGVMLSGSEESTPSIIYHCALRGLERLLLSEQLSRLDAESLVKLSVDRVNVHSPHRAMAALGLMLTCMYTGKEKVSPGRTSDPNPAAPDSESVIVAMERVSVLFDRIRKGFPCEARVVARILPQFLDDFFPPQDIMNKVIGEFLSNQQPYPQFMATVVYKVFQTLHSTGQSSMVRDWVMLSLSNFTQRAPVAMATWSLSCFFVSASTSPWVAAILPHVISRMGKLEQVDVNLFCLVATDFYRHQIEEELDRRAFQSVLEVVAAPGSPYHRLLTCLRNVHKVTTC
Pf apPOL block – Pf-apPOL DNA polymerase inhibition | Recombinant Pf-apPOL, molecular beacon fluorescence, 1.5 h | AID 1794808 | 210,000 compounds, 0.25% hits | inhibition, % at 10 µM
* = called active by the depositor; · = no result shown. This is one part of a sample in which hits are shown more often than they occur. No stated cut-off is given here; in the data, active means inhibition above about 50%; inactive means the rest.

SMILES	mHTT-CaM PPI inh	Pf apPOL block
CCOC(=O)N1CCC2(CC1)N=C(c1ccc3c(c1)OCO3)CC(c1ccccc1O)N2 (centres undefined)	21	6
Cc1cccc(NC2=C(N(C)C)C(=O)c3ccccc3C2=O)c1	19	-10
Cc1nc(-c2cc(S(=O)(=O)N(C)C3CCCCC3)c(C)s2)sc1C	-30	-1
CC(C)c1nnc2n1CCN(C(=O)COc1cccc(Cl)c1)C2	-8	0
Cc1sc2ccn(Cc3ccc(F)cc3)c(=O)c2c1C(=O)N1CCOCC1	12	1
Cc1ccc([N+](=O)[O-])cc1N=Cc1c(C)cc(O)cc1O	17	-5
COc1cccc(C2=NC(C)(C(C)C)NC(c3ccccc3O)C2)c1 (centres undefined)	70*	-1
COc1cccc2sc(N3CCc4ccccc4C3)nc12	93*	-8
Cc1ccc(C)c(NCc2ccncc2)c1	2	3
Cc1cccc(NC(=O)Cc2nc(-c3ccccc3)n[nH]2)c1C	5	-2
O=C(NCCCN1CCOCC1)C1CCCN(C(=O)c2cccc(C(F)(F)F)c2)C1 (centres undefined)	27	-8
CCc1ccc(NC(=O)c2cncc(-c3ccc(C)cc3)c2)cc1	-9	0
COc1ccc(C2Nc3cc(C)ccc3NC3=C2C(=O)CC(C)(C)C3)cc1 (centres undefined)	15	-3
Cc1nc(-c2cccnc2)nc2c1CCC(=O)N2CCC1=CCCCC1	57*	5
O=C(OCC12CC3CC(CC(C3)C1)C2)c1ccccc1	-35	-1
CCCNc1cc(N2CCCC(CCC(=O)N3CCC(COC)CC3)C2)ncn1 (centres undefined)	4	-4
O=C(c1ccc(Cl)cc1)N1CCCC2(CC(c3cccc(Cl)c3)=CO2)C1 (centres undefined)	-9	-2
O=C1CC(c2ccccc2Cl)c2c(n[nH]c2-c2ccccc2)N1 (centres undefined)	69*	2
CCc1ccc(OCC(=O)Nc2cc(F)ccc2C)cc1	-26	4
Cc1ccc2c(C(=O)NCc3ccc(C)o3)cc(NC(=O)C3CCC3)cc2n1	64*	12
Cc1nc2nc(SCC(=O)NCCN(C)C)nn2c(C)c1Cc1ccccc1Cl	38	-2
COc1ccc(N2C(=O)CSC2c2ccc3c(c2)OCO3)cc1OC (centres undefined)	1	-2
COc1ccc(CNC(=O)[C@@H]2CC=C[C@@H]3CCN(Cc4ccc(OC)c(OC)c4)C(=O)[C@@H]32)cc1	6	-5
COc1ccc(C2CCCN2C(=O)c2ccnn2C)cc1 (centres undefined)	2	-6
Brc1cccc(CNc2cc3c(cc2Br)OCCO3)c1	78*	2
SMILES	mHTT-CaM PPI inh	Pf apPOL block
CS(=O)(=O)N1CCN(C(=O)c2ccc(-n3cccn3)nn2)CC1	-15	-1
CCc1nnc(NC(=O)CSc2nnc(-c3ccco3)c(-c3ccco3)n2)s1	65*	5
COc1ccccc1CC(=O)N1CCCC2(C1)Nc1ccccc1NC2=NC(C)(C)C (centres undefined)	59*	6
C/C(Cl)=C\Cn1c(N2CCNCC2)nc2c1c(=O)[nH]c(=O)n2C	-7	-6
Cc1ccc([N+](=O)[O-])cc1S(=O)(=O)Nc1ccc(-c2ccc(=O)n(C)n2)cc1	-4	-3
CSc1ccc(C(Nc2ccccn2)c2ccc3ccc(C)nc3c2O)cc1 (centres undefined)	78*	-9
CC(=O)Nc1ccc(C(=O)NCc2c(C)cc(C)cc2C)c(N2CCCCC2)c1	41	-1
CC(=O)C1=C(C)NC(SCC(=O)c2ccc(Cl)cc2)=C(C#N)C1c1cccc([N+](=O)[O-])c1 (centres undefined)	38	-7
COc1ccccc1NC(=O)c1c(NCc2cccnc2)sc2c1CCC2	74*	-17
CN(C)C(=O)N1CC(c2nc(-c3ccc(F)cc3)no2)C2(CCOCC2)C1 (centres undefined)	10	0
COc1ccccc1N(CC(O)COc1ccc(C)cc1)S(=O)(=O)c1ccccc1 (centres undefined)	52*	0
CCN(CC)C(=O)Oc1ccc2c(c1C)OC(=Cc1cc(OC)c(OC)c(OC)c1)C2=O	-6	3
CCOC(=O)C(=O)Nc1ccc2c(c1)N(C(=O)C(C)C)CCC2	-12	-3
O=C1NC(=Nc2ccccc2Cl)S/C1=C/c1ccccc1F	66*	-2
O=S(=O)(c1ccc(-c2csc(=Nc3ccccc3)n2CCCO)cc1)N1CCOCC1	43	-9
O=C1CCC[C@@H]2[C@@H](Cc3ccccc3)[C@@H](Nc3ccccc3)C[C@@H]3CCN1[C@@H]32	70*	-5
CC(C)C(=O)NC(c1cccs1)c1cc([N+](=O)[O-])c2cccnc2c1O (centres undefined)	100*	-5
Cc1ccc(C)c(C(=O)N2CCCC2COc2ccc(C(=O)N3CCOCC3)cc2)c1 (centres undefined)	-3	-1
O=C(CN1C(=O)CC(c2ccccc2)=Nc2cccnc21)Nc1ccccc1Cl	-12	65*
COc1cccc2c(Nc3cccc(C)c3)cc(C(=O)N3CCSCC3)nc12	31	-3
N#CC1=C(N)OC2=C(C(=O)CCC2)C1c1cc([N+](=O)[O-])cs1 (centres undefined)	1	-9
Cc1ccc(S(=O)(=O)Nc2ccc(Cl)cc2)cc1[N+](=O)[O-]	9	-1
O=C(Nc1ncn[nH]1)c1cccc(Br)c1	7	1
COc1ccccc1CNc1ccc2c(c1)ncn2-c1ccccc1OC	62*	1
N#CC1=C(N)C(C#N)(C#N)C(c2cccc(Oc3ccccc3)c2)C2CCCC=C12 (centres undefined)	50*	4
SMILES	mHTT-CaM PPI inh	Pf apPOL block
O=C(O)c1cccc(N2C(=O)/C(=C/c3ccc([N+](=O)[O-])cc3)C=C2c2ccccc2)c1	18	3
COCCNC(=O)C1CCN(Cc2cc3ccccc3n2Cc2ccccc2C)CC1	60*	3
O=C1CC(NCc2ccccn2)C(=O)N1c1ccc(F)cc1 (centres undefined)	100*	-2
O=C(COc1ccc(Cl)cc1Cl)Nc1c2c(nn1-c1ccc(F)cc1)CSC2	2	-4
CC1CN(C(=O)c2cn3c(n2)CCC(c2cc(F)ccc2F)C3)CC(C)O1 (centres undefined)	6	-6
O=C(NCc1cccs1)C1CCCN(c2ccc(-n3cccn3)nn2)C1 (centres undefined)	57*	-6
Cc1[nH]nc2c1C(c1ccco1)CC(c1ccco1)=C2 (centres undefined)	65*	·
O=C(NC1CCCC1)C1CCCN1C(=O)c1ccccc1 (centres undefined)	-1	1
CCOC(=O)C1CCN(C(=O)CCC(=O)N2CCCn3nc(C)cc32)CC1	-2	-2
COc1ccc(CNC(=O)C2CCCN(c3nnc4c(Cl)cccn34)C2)c(OC)c1 (centres undefined)	6	-2
Cc1ccc(C2=NC3(CCN(C)CC3)NC(c3ccccc3O)C2)cc1 (centres undefined)	13	-1
